Our source for the growth sensitivity score values is the supplement of paper PMC3414501.

Molecules are shown by their SMILES. Structures can show the parent of a compound that is named as a salt. A number with no mark means an inactive call. No stated cut-off is given here; in the data, active = 2 or more and inactive = the rest.

In this experiment the test system is S. cerevisiae BY4741 (wild-type), vegetative growth in YPD. In words: growth sensitivity score (doubling time z-score vs DMSO controls); higher = slower growth, strongly negative scores also mark growth inhibition (complete suppression), active = hit call of the paper. An outline of the steps:
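Yeast (Saccharomyces cerevisiae BY4741 and AD1-9) was grown in rich medium in microtiter plates from a starting OD600 of 0.065, with optical density read every 15 min over 24 hours. The growth sensitivity score was the difference between compound and solvent-only means, divided by the solvent-only standard deviation. Every experiment had eight solvent-only wells.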
Turning to `CNC(=C[N+](=O)[O-])NCCSCc1csc(CN(C)C)n1` [Nizatidine] (stock concentration (mM, diluted 1:100): 10), the growth sensitivity score is -0.09. The same measure for `COCCOC(=O)C1=C(C)NC(C)=C(C(=O)OC(C)C)C1c1cccc([N+](=O)[O-])c1` (centres undefined) [Nimodipine] (stock concentration (mM, diluted 1:100): 10): 0.46; for `CC(=O)OCC(=O)NCCCOc1cccc(CN2CCCCC2)c1` [Roxatidine acetate hydrochloride] (stock concentration (mM, diluted 1:100): 9.1): -1.51; for `CC(C)(C)C(O)/C=C/c1ccc2c(c1)OCO2` (centres undefined) [Stiripentol] (stock concentration (mM, diluted 1:100): 10): 2.6 (active).

Regarding `CN1CCCC(n2nc(Cc3ccc(Cl)cc3)c3ccccc3c2=O)CC1` (centres undefined) [Azelastine hydrochloride] (stock concentration (mM, diluted 1:100): 9.1), the growth sensitivity score is 0.19. `COc1ccc(CC(C)NCC(O)c2ccc(O)c(NC=O)c2)cc1` (centres undefined) [Formoterol fumarate dihydrate] (stock concentration (mM, diluted 1:100): 7): the growth sensitivity score is -0.1.

With `CCN(CC)CC(=O)Nc1c(C)cccc1C` [Lidocaine] (stock concentration (mM, diluted 1:100): 9.6), the growth sensitivity score was -0.16.

`Clc1cccc(Cl)c1NC1=NCCN1` [Clonidine] (stock concentration (mM, diluted 1:100): 10): the growth sensitivity score is -1.97. As to `COc1cc2nc(N3CCN(C(=O)C4CCCO4)CC3)nc(N)c2cc1OC` (centres undefined) [Terazosin] (stock concentration (mM, diluted 1:100): 9.5), the growth sensitivity score is -0.03. `COc1ccc2[nH]c([S+]([O-])Cc3ncc(C)c(OC)c3C)nc2c1` (centres undefined) [Omeprazole] (stock concentration (mM, diluted 1:100): 10): the growth sensitivity score was 0.39. `Cc1cccc(Nc2ccncc2S(=O)(=O)NC(=O)NC(C)C)c1` [Torasemide] (stock concentration (mM, diluted 1:100): 9.9): the growth sensitivity score is -0.66. Consider `CN(C)CCC[C@@]1(c2ccc(F)cc2)OCc2cc(C#N)ccc21` [Escitalopram oxalate] (stock concentration (mM, diluted 1:100): 7.9), for which the growth sensitivity score is 0.93. For `O=C1c2c(O)cc(O)cc2OC(c2ccc(O)c(O)c2)C1O` (centres undefined) [Taxifolin] (stock concentration (mM, diluted 1:100): 10.1) the value was -1.02. On to `C[C@@H]1C[C@H]2[C@@H]3CCC4=CC(=O)C=C[C@]4(C)[C@@]3(F)[C@@H](O)C[C@]2(C)[C@H]1C(=O)CO` [Desoximetasone] (stock concentration (mM, diluted 1:100): 10), for which the growth sensitivity score was 1.97. As for `CO[C@H]1O[C@@H]2O[C@@]3(C)CC[C@H]4[C@H](C)CC[C@@H]([C@H]1C)[C@@]24OO3` [Artemether] (stock concentration (mM, diluted 1:100): 10), the growth sensitivity score was 17.6 (active). The same measure for `O=C1[C@H]2CCCC[C@H]2C(=O)N1CCCCN1CCN(c2nsc3ccccc23)CC1` [Perospirone hydrochloride] (stock concentration (mM, diluted 1:100): 9.4): 3.13 (active); for `CCN1CCC[C@H]1CNC(=O)c1cc(S(N)(=O)=O)ccc1OC` [Levosulpiride] (stock concentration (mM, diluted 1:100): 10): 0.25; for `CC(C)[C@H](N)C(=O)OCCOCn1cnc2c(=O)nc(N)[nH]c21` [Valaciclovir hydrochloride] (stock concentration (mM, diluted 1:100): 9): 0.36. For `COc1cc(N)c(Cl)cc1C(=O)NC1CCN(CCCOc2ccc(F)cc2)CC1OC` (centres undefined) [Cisapride] (stock concentration (mM, diluted 1:100): 10.5), the growth sensitivity score is 1.35.

Take `CCC(C)n1ncn(-c2ccc(N3CCN(c4ccc(OCC5COC(Cn6cncn6)(c6ccc(Cl)cc6Cl)O5)cc4)CC3)cc2)c1=O` (centres undefined) [Itraconazole] (stock concentration (mM, diluted 1:100): 10.1): the growth sensitivity score was 10.9 (active).

With `CN1CCN(C2=Nc3cc(F)ccc3Cc3ccccc32)CC1` [Fluperlapine] (stock concentration (mM, diluted 1:100): 10), the growth sensitivity score is 0.57. On to `CCOC(=O)C1=C(C)NC(C)=C(C(=O)OCC)C1c1ccccc1/C=C/C(=O)OC(C)(C)C` [Lacidipine] (stock concentration (mM, diluted 1:100): 10), for which the growth sensitivity score was -1.71.

As for `CC(C)[C@H]1CC[C@H](C(=O)N[C@H](Cc2ccccc2)C(=O)O)CC1` [Nateglinide] (stock concentration (mM, diluted 1:100): 10), the growth sensitivity score is -0.35. As for `CN(C)CC[C@@H](c1ccc(Br)cc1)c1ccccn1` [Dexbrompheniramine maleate] (stock concentration (mM, diluted 1:100): 7.3), the growth sensitivity score is -1.48.

In the case of `C[C@H]1COc2c(C3(N)CC3)c(F)cc3c(=O)c(C(=O)O)cn1c23` [Pazufloxacin] (stock concentration (mM, diluted 1:100): 10), the growth sensitivity score was -1.05. The same measure for `COc1ccc2cc([C@H](C)C(=O)O)ccc2c1` [Naproxen sodium] (stock concentration (mM, diluted 1:100): 10): -0.72; for `O=C(NCCN1CCOCC1)c1ccc(Cl)cc1` [Moclobemide] (stock concentration (mM, diluted 1:100): 10): -0.18.

Regarding `OCCN1C[C@H](O)[C@@H](O)[C@H](O)[C@H]1CO` [Miglitol] (stock concentration (mM, diluted 1:100): 10), the growth sensitivity score was -1.34. As for `C[C@H](N[C@@H](CCc1ccccc1)C(=O)O)C(=O)N1CCC[C@H]1C(=O)O` [Enalaprilat] (stock concentration (mM, diluted 1:100): 10), the growth sensitivity score is 0.34.
